Pf Dd2 inh: blocks in vitro growth of P. falciparum Dd2. 4.3% of 120,000 active. P. falciparum Dd2 growth, SYBR Green, 72 h. AID 1347417. Potency, µM (titrated, usually from 28.9 µM), without a hit: at the highest dose activity, negative = inhibition, hits mostly inhibitors; active means well fitted inhibition curve with a large enough effect;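 further: plate controls were DMSO vehicle for no effect and reference drug for full effect; nearly all actives have a fitted effect of over 65% in size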
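Readout: SYBR Green fluorescence, 485 nm excitation, 535 nm emission, after ~16 h lysis at 37C. Before that, Dd2-infected red cells (2.5% hematocrit) grew 72 h with compound, 29 uM top final concentration.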
Active calls of the source: *; i = inactive; [ ] = remark or other dose. The sample as a whole holds a higher share of hits than the screen did. Potency means the concentration at half of the fitted maximal effect.

SMILES | Pf Dd2 inh
Cc1ccc(/C=C/c2onc(C)c2S(=O)(=O)N2CCC(C(=O)N3CCC(N(C)C(C)C)CC3)CC2)cc1 | 10µM*
Cc1ccc(-n2nc3c(N4CCC(C(=O)NCCc5ccccc5C)CC4)nnc(C)c3c2C)cc1 | 8.9µM*
CC(C)(C)NC(=O)N1CCC2(CC1)C(=O)N(CC(=O)NCCc1ccccc1)CN2c1ccccc1 | -15%
C=CCNC(=O)N[C@H]1CCN2C(=O)c3ccc(Cl)cc3NC(=O)[C@@H]2C1 | 26%[44.1 µM]
CC(C)C1=NOC2(CCN(Cc3c[nH]c4ccccc34)CC2)C1 | -6%
CNC(=O)c1cc(-c2cnn(C)c2)cc2c1OCCN2Cc1cccnc1 | -11%[44.1 µM]
Cc1ncsc1CN1CCCCCCNC(=O)CC1c1ccccc1 (stereo not given) | i
O=C(Cc1ccc(F)cc1)N1CCC[C@H]1c1nc(-c2ccccc2Cl)no1 | i
COc1ccc(C(C(=O)O)N2CCCN(c3ncccn3)CC2)c(OC)n1 (stereo not given) | 4%
CCC(=O)N1CC(=O)Nc2ccc(C)cc2C1c1ccc(F)cc1 (stereo not given) | 2%
Cc1ccc(CNC(=O)CCC(=O)N2CCSc3ccccc32)cc1 | -8%
O=C(c1ccccc1)N1CCC2(CC1)CC(N(Cc1ccccc1)C1CC1)CCO2 (stereo not given) | i
N#Cc1ccc(S(=O)(=O)N[C@H]2[C@H](O)[C@H](O)C[C@@H]2c2ccccc2)cc1 | 0%[44.1 µM]
O=C(Cc1cn2ccsc2n1)NC1CCOC2(CCOCC2)C1 (stereo not given) | -1%
COc1ccc(C[C@H](NC(=O)C2=C[C@@H](NC(=O)CSCC(=O)O)[C@@H](O)[C@H](O)C2)C(N)=O)cc1 | 17%
COc1ccc(-c2[nH]ncc2CN2CCCCCNC(=O)[C@@H]3CCC[C@@H]32)cc1 | i
CS(=O)(=O)c1ccc(O[C@H]2COCCN(Cc3ccccn3)C2)cc1 | 13%[44.1 µM]
Cc1c(CNC2CCCCCC2)c(C(=O)O)c(C)n1Cc1ccc(F)cc1 | 8%[5.79 µM]
COCCC1(NC(=O)C2CC2)CCN(S(=O)(=O)c2ccccc2)CC1 | -19%
CCCc1nc(C(=O)NCC(C)Cn2nc(C)cc2C(F)(F)F)cs1 (stereo not given) | -20%
O=C([C@@H]1C[C@H](F)CN1C(=O)c1cccc(Br)c1)N1CCCCC1 | 43%
CCC(CC)CN1C[C@]23C=C[C@H](O2)C(C(=O)N2CC(n4nc(C)cc4C)C2)C3C1=O (stereo not given in full) | -3%
CCOCc1nc(C2CCCN(C(=O)c3ccc(OC)cc3)C2)no1 (stereo not given) | i
N#CC1=C(N)N(c2ccc(Cl)cc2)C2=C(C(=O)CCC2)C1c1cc(CN2CCOCC2)cs1 (stereo not given) | 13µM*
CCCNC(=O)N(C1CCOCC1)C1CCN(S(=O)(=O)c2cn(C)cn2)CC1 | -1%
SMILES | Pf Dd2 inh
COc1cccc(CC(=O)N2C[C@@H](Oc3ccccc3)C[C@H]2C(=O)N2CCOCC2)c1 | -7%
COC(=O)[C@@H]1Cc2c([nH]c3ccccc23)[C@H]2C[C@@H](NCc3cccnc3)C[C@@H](c3ccccc3)N21 | -23%
Cc1occc1C(=O)N1CCC2(CCCN(CC3CCCCC3)C2=O)C1 (stereo not given) | -9%
Cc1ccc2[nH]c(=O)c(CCC(=O)O)cc2c1 | 21%
COc1ccccc1CNC(=O)C1Cn2cccc2C(=O)N1Cc1cccnc1 (stereo not given) | 4.5µM*
Cc1ccc(C(=O)N2CCC(N3CCOCC3=O)CC2)cc1 | 1%
Cc1cc(-c2nc(-c3c(C)noc3C)cc3cc(C)oc23)ccn1 | 11µM*
CCc1ccccc1N1CC(c2nc3ccccc3n2Cc2cccc(C)c2)CC1=O (stereo not given) | -97%
O=C(NCC1CC1)c1cccc(OC2CN(Cc3ccc(F)cc3Cl)C2)c1 | 11µM*
CCOC(=O)c1c(NC(=O)c2ccc(Br)cc2)sc2c1CCCC2 | 1%
COc1ccc(C2(C(=O)NCCC3CCN(C(=O)Nc4ccc(C)cc4)CC3)CC2)cc1 | -3%
COc1ccc(CCC(=O)NCCC2CCN(C(=O)Nc3ccc(C)cc3)CC2)cc1 | i
CN1CCCCCCN(C(=O)c2ccnn2C)[C@H]2CCC[C@H]2C1=O | 2%
COC1C(=O)N(C2CCN(C(=O)c3cnccc3C)CC2)C12CCOCC2 (stereo not given) | 9%
c1ccc(C2=NOC3(CCCN(Cc4cccc5ccccc45)C3)C2)nc1 (stereo not given) | i
O=C(NCc1nnc2n1C(C(=O)N1CCN(c3ncccn3)CC1)CC2)c1cccnc1 (stereo not given) | 17%
COc1ccc([C@H](C)NC(=O)c2c(C)noc2-c2ccc(OC(F)(F)F)cc2)cc1 | i
Cc1cccc(S(=O)(=O)c2cn(C)c3cc(N4CCC(C)CC4)c(F)cc3c2=O)c1 | 29%
CC1(c2ccccc2)N(Cc2ccccc2F)C(=O)OC12CCN(Cc1ccc(C#N)cc1)CC2 (stereo not given) | -23%
Cc1cccc(C(=O)N[C@@H]2CN(C3CCOCC3)C[C@H]2CN(C)C)c1 | 6%
Cc1ccc(-c2ccc(=O)n(C(C)C(=O)Nc3ccccc3Cl)n2)cc1C (stereo not given) | 9%
Cc1ccc2nc(SCCC(=O)N3CC[C@@](C)(O)[C@@H](O)C3)cc(C)c2c1 | 8%
COc1ccc(-n2nc(C)c([C@@H]3C=C[C@@H](NCc4ccccc4)C3)c2C)cc1 | 2.8µM*
Cc1oc(C(C)C)cc1C(=O)N1CCC2(CC1)C(C(=O)O)CC(=O)N2C (stereo not given) | 11%
Cc1nc(-c2c3n(c(=O)n(CC#N)c2=O)CCCCC3)no1 | 32%
SMILES | Pf Dd2 inh
Cc1cccc(-c2ccc(CN)cc2)c1 | 11µM*
CCOc1ccccc1NC(=O)Nc1ccc2nc(N3CCN(C)CC3)cc(C)c2c1 | 0.45µM*
COc1ccc(-n2nc(C3CCN(Cc4cccnc4)CC3)[nH]c2=O)cc1 | -13%
O=C(c1ccc(N2CCC(NCC(c3ccccc3)c3ccccc3)CC2)cc1)N1CCCC(O)C1 (stereo not given) | 11µM*
CCc1c(C)sc2c1CCN(Cc1ccc(F)cc1)C2c1ccccc1 (stereo not given) | 3.2µM*
CN(CC1CCN(CCc2ccc(F)cc2)CC1)C1CCN(Cc2cccnc2)CC1 | 6.3µM*
O=C(Nc1ccc(Cl)cc1)c1ccc(Cn2ccn3nc4c(c3c2=O)CCCC4)cc1 | 8.9µM*
CN1C[C@H]2CN(Cc3cn(C)c4ccccc34)CCN2C1=O | -28%[44.1 µM]
COc1cc2nc(NCc3ccc(C)cc3)n3nc(-c4ccccc4)nc3c2cc1OC | 0.1µM*
CN1CCN(C(=O)[C@@H]2CCC[C@@H](NCc3cccc(Cl)c3)CN(C)C(=O)C2)CC1 | i
c1ccc(CN2CCCC3(CC(c4ccccn4)=NO3)C2)cc1 (stereo not given) | -4%
CCc1cccc(NC(=O)Cn2cc(C(=O)c3ccncc3)c(=O)c3cc(C)c(C)cc32)c1 | 10µM*
Cc1cnc(C)c(-c2cc(O)c3c(c2)CN(C(=O)c2ccncn2)CCO3)n1 | -14%
CN1CCCCCCN(C(=O)c2ccc3ccccc3n2)[C@H]2CCC[C@H]2C1=O | 6.3µM*
N#Cc1ccc(S(=O)(=O)N2CCCCCCNC(=O)[C@@H]3CCCC[C@@H]32)cc1 | 6%
COc1ccc(C2Cn3nnc(-c4noc(COc5cccc(C)c5)n4)c3CO2)cc1 (stereo not given) | 10µM*
COc1cccc([S+](=O)([O-])N2CCn3c(nn(-c4ccc(C(F)(F)F)cc4)c3=O)C2)c1 | -2%
CCOc1ncccc1C(=O)N1C[C@H](OCC)[C@@H](O)C1 | 2%
COc1ccc(CCNC(=O)CC(c2cccc3c2OCO3)c2c[nH]c3ccccc23)cc1OC (stereo not given) | -18%

Assay outcomes (PubChem)
